Source: the supplement of paper PMC13380429

Tested on: Vero E6 infected with SARS-CoV-2
Assay: inhibition of SARS-CoV-2 cytopathic effect; higher = more antiviral protection, active = above 15
Conditions: 48 h

Measured: inhibition of SARS-CoV-2 cytopathic effect

COc1nccc(-c2c(-c3ccc(F)cc3)ncn2C2CCNCC2)n1
inactive: 1 nM -7.74% | 8.33 nM 0.83% | 100 nM -2.49% | 833.33 nM -2.73% | 10000 nM 7.05%

CN[C@H](CC(C)C)C(=O)N[C@H]1C(=O)N[C@@H](CC(N)=O)C(=O)N[C@H]2C(=O)N[C@H]3C(=O)N[C@H](C(=O)N[C@H](C(=O)O)c4cc(O)cc(O)c4-c4cc3ccc4O)[C@H](O)c3ccc(c(Cl)c3)Oc3cc2cc(c3O[C@@H]2O[C@H](CO)[C@@H](O)[C@H](O)[C@H]2O[C@H]2C[C@](C)(N)[C@H](O)[C@H](C)O2)Oc2ccc(cc2Cl)[C@H]1O
inactive: 1 nM 0.55% | 8.33 nM 1.31% | 100 nM -0.56% | 833.33 nM 3.7% | 10000 nM 0.87%

COc1cc2c(Oc3ccc(NC(=O)C4(C(=O)Nc5ccc(F)cc5)CC4)cc3F)ccnc2cc1OCCCN1CCOCC1 [foretinib]
inactive: 1 nM -0.07% | 8.33 nM -1.17% | 100 nM 2.06% | 833.33 nM -5.86% | 10000 nM -22.4%

O=C(c1ccc(/C=C/c2n[nH]c3ccccc23)cc1)N1CCNCC1
inactive: 1 nM 0.11% | 8.33 nM 1.26% | 100 nM 0.85% | 833.33 nM 0.22% | 10000 nM -1.99%

COC(=O)[C@@H](N)CCCNC(=N)N[N+](=O)[O-]
inactive: 1 nM 0.94% | 8.33 nM -2.09% | 100 nM -1.83% | 833.33 nM -3.06% | 10000 nM -0.4%

CN(C)C(=O)Oc1ccc[n+](C)c1 [mestinon]
inactive: 1 nM 4.06% | 8.33 nM -0.26% | 100 nM 0.13% | 833.33 nM -2.1% | 10000 nM -1.86%

CNC(=O)c1cc(Oc2ccc(NC(=O)Nc3ccc(Cl)c(C(F)(F)F)c3)c(F)c2)ccn1 [regorafenib]
inactive: 1 nM 2.3% | 8.33 nM 3.25% | 100 nM 1.21% | 833.33 nM -1.69% | 10000 nM 2.67%

CCCCCCCCCCCCCCCCCCCCCCCCCCCCO [1-octacosanol]
inactive: 1 nM 1.47% | 8.33 nM 3.47% | 100 nM 4.36% | 833.33 nM -0.37% | 10000 nM 1.08%

O=C(NCNC(=O)NC1C(=O)NC(=O)N1CO)NC1C(=O)NC(=O)N1CO (stereo not given) [imidurea]
inactive: 1 nM -0.15% | 8.33 nM 0.45% | 100 nM -1.76% | 833.33 nM -1.38% | 10000 nM 0.38%

COc1ccc2c(c1)c(CC(=O)N1CCOCC1)c(C)n2C(=O)c1ccc(Cl)cc1
inactive: 1 nM 0.39% | 8.33 nM -0.48% | 100 nM 1.8% | 833.33 nM -0.58% | 10000 nM -0.85%

Fc1ccc2c(CCNCc3cccc(OCC(F)(F)C(F)F)c3)c[nH]c2c1 [idalopirdine]
inactive: 1 nM 2.26% | 8.33 nM 0.96% | 100 nM 0.82% | 833.33 nM -0.82% | 10000 nM -3.37%

CC(C)(C)CC(=O)Nc1c(F)cc(C(=O)/N=c2\sccn2COP(=O)(O)O)cc1F
inactive: 1 nM 0.06% | 8.33 nM -0.74% | 100 nM -3.11% | 833.33 nM -0.94% | 10000 nM 2.91%

OC(CCN1CCCCC1)(c1ccccc1)C1CCCCC1 (stereo not given) [trihexyphenidyl]
inactive: 1 nM -14.3% | 8.33 nM -7.63% | 100 nM -2.35% | 833.33 nM -9.38% | 10000 nM -10.1%

OCCn1cc(-c2cnc3nnn(Cc4ccc5ncccc5c4)c3n2)cn1
inactive: 1 nM 1.37% | 8.33 nM 2% | 100 nM 1.01% | 833.33 nM 2.71% | 10000 nM 2.26%

CCn1cc(C(=O)O)c(=O)c2ccc(-c3ccncc3)cc21 [rosoxacin]
inactive: 1 nM -1.03% | 8.33 nM -0.12% | 100 nM -1.66% | 833.33 nM -2.14% | 10000 nM 3.73%

O=C(CN1CCN(Cc2ccc3c(c2)OCO3)CC1)N1c2ccccc2Sc2ccccc21 [fenoverine]
inactive: 1 nM 0.16% | 8.33 nM -2.81% | 100 nM 4.98% | 833.33 nM -0.47% | 10000 nM -3.71%

Cc1c(NC(=O)OC[C@@H]2COCCN2)cn2ncnc(Nc3ccc4c(cnn4Cc4cccc(F)c4)c3)c12
inactive: 1 nM 0.31% | 8.33 nM -2.14% | 100 nM -2.74% | 833.33 nM -8.47% | 10000 nM -10.8%

CC(C)(C)C#Cc1cc(N(C(=O)[C@H]2CC[C@H](C)CC2)[C@H]2CC[C@@H](O)CC2)c(C(=O)O)s1
inactive: 1 nM 1.62% | 8.33 nM 2.19% | 100 nM -0.17% | 833.33 nM 1.33% | 10000 nM 1.51%

OC[C@H]1O[C@@H](O[C@@H]2[C@@H](CO)OC(O)(CO)[C@H]2O)[C@H](O)[C@@H](O)[C@H]1O (mixture of isomers) [lactulose]
inactive: 1 nM 1.11% | 8.33 nM 0.23% | 100 nM -0.45% | 833.33 nM -1.79% | 10000 nM 1.61%

Cc1ccc(S(=O)(=O)OCC(=O)Nc2ccc(C(=O)O)c(O)c2)cc1 [STAT3-inhibitor-VI]
inactive: 1 nM -0.14% | 8.33 nM -0.23% | 100 nM 0.11% | 833.33 nM -1.76% | 10000 nM 1.39%

O=C(Nc1cc(C(F)(F)F)cc(C(F)(F)F)c1)Nc1c(Br)cc(Br)cc1-c1nnn[nH]1
inactive: 1 nM 1.22% | 8.33 nM 1.04% | 100 nM -0.61% | 833.33 nM -2.22% | 10000 nM -3.2%

COc1ccc(-c2cc(=O)c3c(O)c(OC)c(O)cc3o2)cc1OC [eupatilin]
inactive: 1 nM 1.23% | 8.33 nM -0.46% | 100 nM 0.38% | 833.33 nM 1.92% | 10000 nM 2.58%

Cc1ccccc1C(=O)c1ccc(Nc2ccc(Br)cc2N)cc1Cl
inactive: 1 nM 1.98% | 8.33 nM 1.13% | 100 nM -4.39% | 833.33 nM -0.22% | 10000 nM 3.01%

Cn1c(NCCN(CCO)CCCc2ccc([N+](=O)[O-])cc2)cc(=O)n(C)c1=O [nifekalant]
inactive: 1 nM -1.86% | 8.33 nM 0% | 100 nM -1.76% | 833.33 nM -0.02% | 10000 nM -1.25%

Cc1nc2ccccc2n1Cc1ccc(Cl)cc1 [chlormidazole]
inactive: 1 nM -3.42% | 8.33 nM -1.1% | 100 nM -6.27% | 833.33 nM -3.55% | 10000 nM -4.49%

N#Cc1cc2c(OCC(O)CN3CCN(C(c4ccccc4)c4ccccc4)CC3)cccc2[nH]1 (stereo not given)
inactive: 1 nM 0.5% | 8.33 nM -0.23% | 100 nM 0.3% | 833.33 nM 4.21% | 10000 nM -2.26%

NCCCCCC(O)(P(=O)(O)O)P(=O)(O)O [neridronic-acid]
inactive: 1 nM 0.84% | 8.33 nM -0.27% | 100 nM -2.11% | 833.33 nM 2.29% | 10000 nM 3.47%

CCOC(=O)c1ncc2[nH]c3cccc(OC(C)C)c3c2c1C
inactive: 1 nM 2.48% | 8.33 nM -1.73% | 100 nM 3.11% | 833.33 nM 5.05% | 10000 nM 7.71%

COC(=O)C1=C(C)NC(C)=C(C(=O)OCC(C)C)C1c1ccccc1[N+](=O)[O-] (stereo not given) [nisoldipine]
inactive: 1 nM -1.53% | 8.33 nM 0.72% | 100 nM -2.24% | 833.33 nM -0.83% | 10000 nM 1.64%

O=C(NCC(=O)N1CC[C@H](N[C@H]2CC[C@@](O)(c3ccc(-c4ncccn4)cn3)CC2)C1)c1cccc(C(F)(F)F)c1
inactive: 1 nM -4.52% | 8.33 nM -2.69% | 100 nM 1.06% | 833.33 nM -0.75% | 10000 nM -0.61%

CN1CCN(c2ccc3ccccc3n2)CC1 [N-methylquipazine]
inactive: 1 nM 0.97% | 8.33 nM -1.57% | 100 nM 0.41% | 833.33 nM -1.31% | 10000 nM -0.19%

Cc1c(C)c2c(c(C)c1O)CCC(C)(C(=O)O)O2 (stereo not given) [trolox]
inactive: 1 nM 4.59% | 8.33 nM 3.64% | 100 nM 1.16% | 833.33 nM 6.02% | 10000 nM 2.14%

O=C(O)c1cc(O)c2c(Cl)cc(Cl)cc2n1 [5,7-dichlorokynurenic-acid]
inactive: 1 nM 1.65% | 8.33 nM -2.54% | 100 nM -2.79% | 833.33 nM 0.55% | 10000 nM -0.44%

COc1cccc(-c2cc(=O)c3ccccc3o2)c1N
inactive: 1 nM 1.12% | 8.33 nM -3.81% | 100 nM -0.32% | 833.33 nM -3.58% | 10000 nM -5.22%

COc1ccc(-c2cc(=O)c3c(OC)c(OC)c(OC)c(OC)c3o2)cc1OC [nobiletin]
inactive: 1 nM -1.63% | 8.33 nM -2.18% | 100 nM -7.44% | 833.33 nM -2.1% | 10000 nM -0.29%

O=C(/C=C/c1ccccc1)NC(NC(=S)Nc1cccc2cccnc12)C(Cl)(Cl)Cl (stereo not given) [salubrinal]
inactive: 1 nM 3.2% | 8.33 nM 0.1% | 100 nM 1.16% | 833.33 nM -0.28% | 10000 nM 1.23%

CCCCCCCCCCCCCCCC[n+]1ccn(Cc2ccccc2)c1C
inactive: 1 nM -1.36% | 8.33 nM 0.51% | 100 nM 0.65% | 833.33 nM -4.4% | 10000 nM -20.9%

COc1cc2c(cc1OC)CN(C(=O)[C@@H](NCc1ccncc1)C(C)(C)C)CC2
inactive: 1 nM 2.06% | 8.33 nM 3.28% | 100 nM 2.93% | 833.33 nM 1.04% | 10000 nM 1.19%

N[C@@H](Cc1c[nH]c2ccc(O)cc12)C(=O)O [5-hydroxytryptophan]
inactive: 1 nM -0.86% | 8.33 nM 0.52% | 100 nM 1.04% | 833.33 nM 2.16% | 10000 nM 2.55%
